{"source": "PubChem BioAssay AID651598", "about": "(Sanford-Burnham Center for Chemical Genomics, 2012)", "note": "Where “and” joins values, the source holds several entries; their conditions need not be identical. Identical values can stand only once.", "data": [{"target": "C-X-C chemokine receptor type 6 (Homo sapiens) (UniProt O00574)", "sequence (O00574 whole entry, looked up)": "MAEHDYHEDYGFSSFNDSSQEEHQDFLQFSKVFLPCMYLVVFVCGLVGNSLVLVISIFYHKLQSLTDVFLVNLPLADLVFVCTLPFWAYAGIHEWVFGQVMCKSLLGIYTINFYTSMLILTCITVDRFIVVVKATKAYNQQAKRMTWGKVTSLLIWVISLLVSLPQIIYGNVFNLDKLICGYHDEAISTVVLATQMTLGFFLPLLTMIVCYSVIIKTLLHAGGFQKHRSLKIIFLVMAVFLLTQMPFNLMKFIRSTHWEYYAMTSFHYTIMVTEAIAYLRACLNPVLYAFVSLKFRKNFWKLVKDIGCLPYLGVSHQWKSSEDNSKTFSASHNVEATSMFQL", "experiment": "APJ beta-arrestin recruitment blockade alongside CXCR6 – cell-based, DiscoveRx, panel, CHO-K1, counter-screen for CXCR6 antagonist project, SAR follow-up (AID 651598)", "settings": "CHO-K1 PathHunter beta-arrestin luminescence, antagonist mode; run 4, at 80 µM (top of the series)", "values": [{"smiles": "COc1cc(C(=O)NC2CC3CCC(C2)N3CC(=O)Nc2ccccc2)cc(OC)c1OC", "note": "(stereo not drawn)", "inhibition": "45.8% and 2.45%"}, {"smiles": "COc1cc(C(=O)NC2CCN(CC(=O)Nc3ccccc3)CC2)cc(OC)c1OC", "inhibition": "29.6%"}, {"smiles": "COc1cc(C(=O)NC2CC3CCCC(C2)N3CC(=O)Nc2ccccc2)cc(OC)c1OC", "note": "(stereo not drawn)", "inhibition": "88.8% and 51.2% and 29%"}]}]}
